mcGAS RapidFire – inhibitors of Mus musculus cyclic GMP-AMP synthase, initial high-throughput assay, cell-free, RapidFire MS; inhibition, % at 12.5 µM; AID 1259397, 2018; recombinant mouse cGAS, cGAMP by RapidFire MS; Q8C6L5; 130,000 tested, 0.18% active;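 active means inhibition of cGAS enzyme activity at or above 60%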;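 further: enzyme stimulated by 45 bp dsDNA with ATP and GTP substrates; cGAMP share of summed cGAMP plus half ATP and half GTP signals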
Target sequence (Q8C6L5 whole entry, looked up): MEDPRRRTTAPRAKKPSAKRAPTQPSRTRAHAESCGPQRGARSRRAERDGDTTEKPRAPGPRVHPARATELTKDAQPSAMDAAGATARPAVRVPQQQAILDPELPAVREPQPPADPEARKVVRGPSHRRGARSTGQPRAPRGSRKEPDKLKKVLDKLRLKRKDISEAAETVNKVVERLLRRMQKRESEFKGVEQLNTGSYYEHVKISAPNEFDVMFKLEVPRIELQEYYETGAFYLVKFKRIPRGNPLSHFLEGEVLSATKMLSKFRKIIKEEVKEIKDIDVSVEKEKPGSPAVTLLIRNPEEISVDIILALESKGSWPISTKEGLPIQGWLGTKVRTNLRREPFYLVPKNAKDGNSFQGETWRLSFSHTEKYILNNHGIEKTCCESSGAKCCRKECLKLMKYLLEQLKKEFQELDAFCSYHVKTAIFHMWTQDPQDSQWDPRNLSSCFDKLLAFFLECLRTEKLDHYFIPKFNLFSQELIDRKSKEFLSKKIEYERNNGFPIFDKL
Each line names hits and unclear results; the compound was inactive in the other large screens; ! = not confirmed by another sample. Shown is part of a subset that was picked to be rich in hits.

NC(=O)CCS(=O)(=O)CCN1CCN(Cc2ccc(Cl)s2)CC1	none
Cc1csc(C(C#N)C(=O)CCC(=O)c2ccc3c(c2)CCCC3)n1 (centres undefined)	none
COCCS(=O)(=O)N(Cc1ccco1)c1ccc(F)cc1F	none
CNc1ccc(C(O)(c2ncnn2C)C(F)(F)F)cc1 (centres undefined)	none
Cn1cnnc1SCC(=O)N1CCCC(C(=O)c2ccc3c4c(cccc24)CC3)C1 (centres undefined)	none
Cc1ccccc1-c1noc(CCC(=O)N2CCC3(CN(C)C(=O)O3)C2)n1 (centres undefined)	none
Cc1nnc2sc(-c3ccccc3NC(=S)NC(=O)c3cc4ccccc4o3)nn12	mcGAS RapidFire 71
NC(=O)C1CCCN1S(=O)(=O)c1ccc(Cl)c(Cl)c1 (centres undefined)	none
CC1CN(C(=O)C(NC(=O)c2c(F)cccc2F)C(C)C)CC(C)O1 (centres undefined)	none
Cc1nc2sccn2c1C(=O)N1CCCC(CNS(=O)(=O)c2cccs2)C1 (centres undefined)	none
N#Cc1ccccc1NC(=O)C1=COCCO1	none
Oc1ccc2ccccc2c1N=Nc1c(O)ccc2ccccc12	none
CC(=O)NC1(C(=O)N(C)CCc2ccccn2)CCC(C)CC1 (centres undefined)	none
O=C(NCc1ccc(F)cc1C(F)(F)F)c1ncoc1C1CCCO1 (centres undefined)	none
Cc1nccc(CNC(=O)NCCSCc2cccs2)n1	none
COc1ccc(C(C)=O)cc1CN1C(=O)C(C)ON=C1c1ccco1 (centres undefined)	none
Cc1ccc(NC(=O)CNCCNc2ncccc2C)c(C)c1	none
O=c1c(O[C@@H]2O[C@H](CO)[C@H](O)[C@H](O)[C@H]2O)c(-c2ccc(O)c(O)c2)oc2cc(O)cc(O)c12	none
Cc1nnc(NC(=O)c2cccc(C(=O)O)c2)s1	none
O=C(CSc1nnc(-c2ccco2)n1-c1ccccc1)N1CCCC1	none
COc1ccc(S(=O)(=O)NCCNc2ccc(Nc3ccncc3)nn2)cc1C	none
N[n+]1cnn(CC(=O)c2ccc(Br)cc2Br)c1	mcGAS RapidFire 83
O=C(NCCN1CCCCC1)c1cc(N2CCCN3CCC[C@H]3C2)ccn1	mcGAS RapidFire 78
CCCCC(C)n1[nH]c(=O)cc1N (centres undefined)	mcGAS RapidFire 63
CCCCn1c(N)cc(=O)[nH]c1=O	none
CC(=O)c1cc(C(=O)NCc2ccc(F)c(C)c2)n(C)c1	none
CCOC(=O)c1nn(-c2ccccc2)c(=O)cc1OS(=O)(=O)c1cccs1	none
CCC1NC(=O)c2cc(S(N)(=O)=O)c(Cl)cc2N1 (centres undefined)	mcGAS RapidFire 94
Cc1ccc([N+](=O)[O-])cc1N=Cc1nc(-c2ccccc2F)oc1O	mcGAS RapidFire 81
CC(C)c1cc(-c2nn3c(C(C)(C)C)nnc3s2)n[nH]1	mcGAS RapidFire 75
Oc1ccc2ccccc2c1SSc1c(O)ccc2ccccc12	mcGAS RapidFire 66
Cc1cc(-c2nnc3sc(-c4ccc5ccccc5n4)nn23)n[nH]1	none
O=S1(=O)c2cccc3cccc(c23)N1Cc1cccc2ccccc12	none
Cc1cc(N)[nH]c(=O)c1	none
COc1ccc(CNC2CCCC2)cc1-c1ccc(S(C)(=O)=O)cc1	none
CN1CCN(C2CCN(C(=O)c3ccccc3)CC2)CC1C(=O)O (centres undefined)	none
CC(=O)N1CCN(C2CN(C(C)c3ccc(C#N)cc3)CC2C)CC1 (centres undefined)	none
NC(=O)n1c(O)c(C(=O)c2cccs2)c2cc(Cl)ccc21	mcGAS RapidFire 70
N#Cc1cc(S(N)(=O)=O)ccc1NC1CCN(CC(F)(F)F)C1 (centres undefined)	none
O=C1c2c(O)ccc(O)c2C(=O)c2c(NCCNCCO)ccc(NCCNCCO)c21	mcGAS RapidFire 83!
COCCN(Cc1ccco1)C(=O)CNc1ccccc1Cl	none
CC(=O)c1c(C)[nH]c(-c2csc(N)n2)c1C	none
CC(C)Oc1ccc(C(=O)Nc2c3c(nn2-c2ccccc2)CS(=O)C3)cc1 (centres undefined)	none
CC(C)n1nccc1NC(=O)COc1ccccc1C#N	none
CC(NC(=O)CNc1cc(F)cc(F)c1)c1ccccc1 (centres undefined)	none
N#Cc1ccccc1NC(=O)c1n[nH]c([N+](=O)[O-])c1Br	mcGAS RapidFire 70
CCc1cc(-n2ccnc2-c2cccnc2)ccc1NC(C)=O	none
O=c1/c(=C/c2ccc(N3CCOCC3)cc2)sc2nc3cc(Br)cnc3n12	mcGAS RapidFire 81
O=C1OC(c2ccccc2)OC(=O)C1=C/C=C/c1ccccc1 (centres undefined)	mcGAS RapidFire 88
CCOC(=O)c1cc(-c2ccccc2)nc2[nH]c(=O)c3ccccc3c12	none
Cc1cccc(NC(=O)c2ccc(S(=O)(=O)Nc3cccc(C(F)(F)F)c3)o2)n1	none
CC1=C(c2ccccc2)[N+](=O)C(C)(c2ccc(Br)cc2)N1[O-] (centres undefined)	mcGAS RapidFire 73
O=c1c(O)cccc2cc(O)c(O)c(O)c12	mcGAS RapidFire 65
N#Cc1ccc(/C=C2\SCCc3ccccc3C2=O)cc1	none
O=C(CSCc1ccccc1)c1ccccc1Br	none
CCN(CC)S(=O)(=O)c1ccc(Cl)c(NC(=O)N2CCCC(N3CCCC3)C2)c1 (centres undefined)	none
Cc1cc(-n2c(C)nc3ccccc3c2=O)ccc1NS(=O)(=O)c1ccc(F)c(C(F)(F)F)c1	none
O=S(=O)(N=Cc1c(O)ccc2ccccc12)c1ccccc1	none
COc1ccc(CCNC(=O)c2cc3ccccc3oc2=O)cc1OC	none
Cc1cc(=O)n(C)cc1NC(=O)COc1c(C)cccc1C	none
Cc1nnc(NC(=O)c2ccc(S(=O)(=O)Nc3cccc(C(F)(F)F)c3)o2)s1	mcGAS RapidFire 76
COc1ccc(Cl)cc1NC(=O)N1CCCC(C(=O)c2cccc(Cl)c2)C1 (centres undefined)	none
CN1C(CCl)Nc2cc(Cl)c(S(N)(=O)=O)cc2S1(=O)=O (centres undefined)	none
Cc1nc2c(cc(O)c3ccsc32)s1	none
COc1cc(CCC(=O)N(C)Cc2ccc(C)o2)cc(OC)c1OC	none
COc1ccc(Cl)cc1CN1C(=O)CON=C1c1ccc(C)cc1	mcGAS RapidFire 63
O=C(Nc1nnc(C2CC2)s1)c1cn(-c2ccc(Br)cc2)nn1	none
Cc1cccc2cc(/C=N\NC(=O)CN3CCCCC3)c(Cl)nc12	none
Cc1nc(Cl)sc1S(=O)(=O)Nc1ccc(C(=O)NC(C)(C)C)cc1	none
NC(Cc1ccc(C(F)(F)F)cc1)c1csc(Nc2cnccn2)n1 (centres undefined)	none
O=c1c(O)c(-c2ccccc2)oc2cc(O)ccc12	none
Cc1nn(CC(=O)Nc2ccccc2O)c(C)c1[N+](=O)[O-]	none
Cc1ccc(NS(=O)(=O)c2c(C)c(C)c(C)c(C)c2C)c(C)c1O	none
NC(Cc1ccc(C(F)(F)F)cc1)c1csc(Nc2ccccn2)n1 (centres undefined)	none
CCC1(CC)N([O-])C(C)=C(c2ccccc2)[N+]1=O	mcGAS RapidFire 79
CC1ON=C(c2ccco2)N(C/C=C/c2ccccc2)C1=O (centres undefined)	none
CCN(Cc1nc(C)no1)C(=O)c1ccc(CSC)o1	none
Cc1ccc[n+](CC(=O)c2ccc(-c3ccccc3)cc2)c1C	none
COC(=O)c1cc2c(=O)n(-c3ccc(C(C)C)cc3)ccc2nc1C	none
CS(=O)(=O)c1ccc(NC(=O)Cc2ccc(Cl)nc2)cn1	none
Cn1c2ccc(I)cc2c2cc(C(=O)C(F)(F)F)ccc21	none
O=c1/c(=C/c2cccc([N+](=O)[O-])c2)sc2nc3cc(Br)cnc3n12	none
COc1ccc(NC(=O)C2(C)CCN2Cc2ccc(NC(C)=O)cc2)cc1OC (centres undefined)	none
COc1ccc(Cl)cc1CN1C(=O)CON=C1c1ncccc1C	none
O=C1CCCN1CCCNC(=O)N1CCCCC1C1OCCO1 (centres undefined)	none

Assay outcomes (PubChem)
